Experimental data taken from PubChem BioAssay AID2061305 (National Center for Advancing Translational Sciences (NCATS), 2025).
Inconclusive results are not listed. Activity calls are given as the source filed them. Calls follow the shape of the dose curve; as a rule, active = well fitted inhibition curve with a large enough effect; inconclusive = small, poorly fitted or top-dose-only effect; inactive = flat fitted curve, though single readings scatter. Where a SMILES comes first, the peptide text is derived from it. [ ]: non-standard residue; d: D form. The star is where a group is joined. Dolaproine = CO[C@@H]([C@@H]1CCCN1)[C@@H](C)C(=O)O; Dil = CC[C@H](C)[C@H](NC)[C@@H](CC(=O)O)OC; NMe2Val = CC(C)[C@@H](C(=O)*)N(C)C; X1 = C[C@@H](N*)[C@@H](O)c1ccccc1; NMeV = CN[C@H](C(=O)O)C(C)C

Assay: Identification of antibody-drug conjugate (ADC) payloads which are substrates of ATP-binding cassette drug efflux transporters: ABCB1-HeLa-KB-3-1 cell line
Conditions: KB-3-1 (HeLa derivative) viability, CellTiter-Glo, 48 h
Text: Antibody-drug conjugates (ADCs) feature an antibody recognizing a specific protein joined to a potent toxic payload. Numerous antibody-drug conjugates have received FDA approval; however, clinical resistance arises. Resistance mechanisms include decreased expression or mutation of the antibody target, impaired payload release, or increased expression of ATP-binding cassette (ABC) efflux transporters associated with multidrug resistance. We therefore sought to characterize the interaction of ABC multidrug transporters with ADC payloads. We performed a high-throughput screen with 27 common ADC payloads using cells lines expressing ABC transporters P-glycoprotein (P-gp, encoded by ABCB1) or ABCG2 (encoded by ABCG2). Confirmatory assays were also performed using cells transfected to express P-gp, ABCG2, or MRP1 (encoded by ABCC1). Several commonly used ADC payloads were substrates of P-gp, including calicheamicin gamma1, monomethyl auristatin E, DM1, and DM4. All the pyrrolobenzodiazepines tested - SJG136, SGD-1882, SG2057, and SG3199 - were substrates of P-gp, ABCG2, and MRP1. […] These findings highlight the risk of transporter-mediated resistance with certain ADC payloads and underscore the importance of selecting payloads that evade ABC transporter recognition in future ADC development.
HEK-293 cells were transfected with empty vector (pcDNA) or vector containing the human ABCB1 (MDR-19), ABCG2 (R-5), or ABCC1 gene (MRP1) and were maintained in EMEM with 2 mg/mL G418 added to maintain transporter expression. The HeLa derivative KB-3-1 and the P-gp overexpressing KB-8-5-11 subline were maintained in DMEM; KB-8-5-11 additionally received 100 ng/mL colchicine. H460 parental cells were obtained from the Division of Cancer Treatment and Diagnosis Tumor Repository, National Cancer Institute at Frederick, MD and were cultured in RPMI. The ABCG2 expressing subline H460 MX20 was generated by selecting H460 cells in 20 nM mitoxantrone. Media in all cases was supplemented with 10% FBS and 1% penicillin-streptomycin. We explored 27 common ADC payloads, in two orthogonal, paired cell line sets-a drug selected and transfected set for each transporter--to identify substrates of the ABC transporters P-gp and ABCG2. Compounds were sourced from Levena Biopharma (San Diego, CA), Selleck Chem (Houston, TX), ChemieTek (Indianapolis, IN), or Microsource Discovery Systems (Gaylordsville, CT). Screening was performed as previously described. Briefly, cells were plated at a density of 500 cells/well in 1536 well plates with compounds added using a 1536-head pin tool (Kalypsys, San Diego CA). Cells were incubated with cytotoxic drugs and processed with CellTiter Glo reagent (Promega, Madison, WI) to determine viability after 48 hours. P-gp substrates were identified by comparing compound activity between paired sets of low-expressing (sensitive) and over-expressing (resistant) cell lines.

Structure (SMILES)	Potency
COc1cc2cc(C(=O)N3C[C@@H](CCl)c4c3cc(O)c3ccccc43)[nH]c2c(OC)c1OC	1.3 nM (active)
CC[C@H](C)[C@@H]([C@@H](CC(=O)N1CCC[C@H]1[C@H](OC)[C@@H](C)C(=O)N[C@H](C)[C@@H](O)c1ccccc1)OC)N(C)C(=O)[C@@H](NC(=O)[C@@H](NC)C(C)C)C(C)C (H-[NMeV]V[Dil][Dolaproine]-X1)	0.3 nM (active)
CC[C@H](C)[C@@H]([C@@H](CC(=O)N1CCC[C@H]1[C@H](OC)[C@@H](C)C(=O)N[C@@H](Cc1ccccc1)C(=O)O)OC)N(C)C(=O)[C@@H](NC(=O)[C@H](C(C)C)N(C)C)C(C)C (NMe2Val-V[Dil][Dolaproine]F-OH)	33.4 nM (active)
CC[C@H](C)[C@@H]1NC(=O)CNC(=O)[C@H]2Cc3c([nH]c4cc(O)ccc34)S(=O)C[C@H](NC(=O)CNC1=O)C(=O)N[C@@H](CC(N)=O)C(=O)N1C[C@H](O)C[C@H]1C(=O)N[C@@H]([C@@H](C)[C@@H](O)CO)C(=O)N2 (stereo not given in full)	5290 nM (active)
CC[C@@]1(O)C(=O)OCc2c1cc1n(c2=O)Cc2cc3ccccc3nc2-1	334 nM (active)
CC[C@H](C)[C@@H]([C@@H](CC(=O)N1CCC[C@H]1[C@H](OC)[C@@H](C)C(=O)N[C@H](C)[C@@H](O)c1ccccc1)OC)N(C)C(=O)[C@@H](NC(=O)[C@H](C(C)C)N(C)C)C(C)C	0.2 nM (active)
CC[C@H](C)[C@H](NC(=O)[C@H]1CCCCN1C)C(=O)N(C)[C@H](C[C@@H](OC(C)=O)c1nc(C(=O)N[C@@H](Cc2ccccc2)C[C@H](C)C(=O)O)cs1)C(C)C	0.3 nM (active)
CC[C@H](C)[C@H](NC(=O)[C@H]1CCCCN1C)C(=O)N(C)[C@H](C[C@@H](OC(C)=O)c1nc(C(=O)O)cs1)C(C)C	472 nM (active)
COc1cccc2c1C(=O)c1c(O)c3c(c(O)c1C2=O)C[C@@](O)(C(=O)CO)CC3OC1CC(N2CCOC(OC)C2)C(O)C(C)O1 (stereo not given in full)	11.8 nM (active)
COc1cc2cc(c1Cl)N(C)C(=O)C[C@H](OC(=O)[C@H](C)N(C)C(=O)CCC(C)(C)S)[C@]1(C)OC1[C@H](C)C1C[C@@](O)(NC(=O)O1)[C@H](OC)/C=C/C=C(\C)C2 (stereo not given in full)	0.5 nM (active)
